Experimental data from PubChem BioAssay (NCI).
About 83,000 compounds went through this panel and 20% of them were active in at least one assay; those are over-represented in the sample as a whole.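 Single-dose data. Exposure time 48 hours. Values below 10 considered active.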 Calls of active or inactive are those of the source.

How the values were obtained:
Assay in all cases: NCI-60 one-dose screen, 48 h (100 = growth as untreated, 0 = no growth, -100 = all killed)
Details in all cases: 10 µM
BT-549 breast = test system: BT-549 breast
MDA-MB-435 melanoma = test system: MDA-MB-435 melanoma
SW-620 colon = test system: SW-620 colon
MCF7 breast = test system: MCF7 breast
HCT-116 colon = test system: HCT-116 colon
HCC-2998 colon = test system: HCC-2998 colon
KM12 colon = test system: KM12 colon

Measured: growth

O=C(CC(C(=O)c1ccccc1)N1CCOCC1)c1ccccc1 (configuration not stated)
inactive: BT-549 breast 99.6% | MDA-MB-435 melanoma 107% | SW-620 colon 60.8% | MCF7 breast 43.4% | HCT-116 colon 77.3% | HCC-2998 colon 104% | KM12 colon 105%

Cc1ccc(-c2n[nH]c(=O)c3noc(-c4ccc(C)cc4)c23)cc1
active: MDA-MB-435 melanoma -13.3%
inactive: BT-549 breast 38.3% | SW-620 colon 28% | MCF7 breast 20.2% | HCT-116 colon 32.2% | HCC-2998 colon 70.3% | KM12 colon 35.9%

COc1ccc(-c2ccc3cc(C(=O)Nc4ccc(O)c(C(=O)/C=C/c5cc(OC)c(OC)c(OC)c5)c4)ccc3c2)cc1
inactive: BT-549 breast 102% | MDA-MB-435 melanoma 93.4% | SW-620 colon 94.2% | MCF7 breast 87.3% | HCT-116 colon 79.2% | KM12 colon 104%

O=C1NC(=O)c2ncccc21
inactive: BT-549 breast 91.1% | MDA-MB-435 melanoma 100% | SW-620 colon 120% | MCF7 breast 95.5% | HCT-116 colon 102% | HCC-2998 colon 103% | KM12 colon 107%

C(CCCC1=NCCO1)CCCC1=NCCO1
inactive: BT-549 breast 103% | MDA-MB-435 melanoma 109% | SW-620 colon 99.4% | MCF7 breast 102% | HCT-116 colon 112% | KM12 colon 103%

O=C1OCC2=C1C(c1ccc(Cl)c(Cl)c1)c1cc3c(cc1N2CCO)OCCO3 (configuration not stated)
inactive: BT-549 breast 60.4% | SW-620 colon 19% | MCF7 breast 20.4% | HCT-116 colon 19.8%
active: MDA-MB-435 melanoma -52.6% | KM12 colon 4.49%

COc1ccc(/C=C2/CN(CCC#N)C/C(=C\c3ccc(OC)cc3)C2=O)cc1
inactive: MCF7 breast 10.4%
active: BT-549 breast 5.02% | MDA-MB-435 melanoma -30% | SW-620 colon -37.2% | HCC-2998 colon -82.3%

O=C1OCC2=C1C(c1cccc(Cl)c1)c1cc3c(cc1N2CCO)CCC3 (configuration not stated)
inactive: SW-620 colon 16% | MCF7 breast 14.1%
active: BT-549 breast 8.33% | MDA-MB-435 melanoma -49.5% | HCT-116 colon 2.02% | KM12 colon -47.4%

CN(C)c1ccc(Cc2ccc(N(C)C)cc2Cl)c(Cl)c1
inactive: BT-549 breast 136% | MDA-MB-435 melanoma 109% | SW-620 colon 91.2% | MCF7 breast 111% | HCT-116 colon 95.4% | HCC-2998 colon 96.8% | KM12 colon 90.4%

CN(CCc1ccccn1)c1ccccc1
inactive: BT-549 breast 104% | MDA-MB-435 melanoma 120% | SW-620 colon 111% | MCF7 breast 95.9% | HCT-116 colon 101% | HCC-2998 colon 103% | KM12 colon 104%

COc1ccc2c(c1)N(CCO)C1=C(C(=O)OC1)C2c1ccccc1 (configuration not stated)
inactive: BT-549 breast 47.2% | SW-620 colon 13.9% | MCF7 breast 25.4% | HCT-116 colon 25.9% | KM12 colon 17.4%
active: MDA-MB-435 melanoma -62.9%

O=C1OCC2=C1C(c1cccc(Cl)c1)c1cc3c(cc1N2CCO)OCCO3 (configuration not stated)
inactive: BT-549 breast 32.4% | SW-620 colon 18.7% | MCF7 breast 18%
active: MDA-MB-435 melanoma -42.1% | HCT-116 colon 6.21% | KM12 colon -32.8%

O=C(/C(=C/c1ccccc1)CN1CCCCC1)c1ccccc1
active: BT-549 breast -56.6% | MDA-MB-435 melanoma 6.16% | SW-620 colon 0.239% | MCF7 breast -22% | HCT-116 colon -87.4% | HCC-2998 colon -91% | KM12 colon -75.8%

COc1ccc(/C=C/C(C)=N/OCC(=O)O)cc1
inactive: BT-549 breast 98.6% | MDA-MB-435 melanoma 114% | SW-620 colon 107% | MCF7 breast 100% | HCT-116 colon 96.9% | HCC-2998 colon 105% | KM12 colon 106%

Cc1cc(N(CCCNc2ccnc3cc(Cl)ccc23)Cc2ccc3c(c2)OCO3)nc(N2CCCCC2)n1
active: BT-549 breast -24% | MDA-MB-435 melanoma -74.6% | SW-620 colon -39.4% | MCF7 breast -14.3% | HCT-116 colon -43.9% | HCC-2998 colon -57.6%
inactive: KM12 colon 10.4%

COc1ccc2c(c1)/C(=C\c1c[nH]c3ccc(OC)cc13)C(=O)N2
active: MDA-MB-435 melanoma -11.5%
inactive: BT-549 breast 57.7% | SW-620 colon 15.1% | MCF7 breast 29.6% | HCT-116 colon 30.1% | HCC-2998 colon 49.4% | KM12 colon 10.1%

COc1cccc(C2C3=C(COC3=O)N(CCO)c3cc(OC)ccc32)c1 (configuration not stated)
inactive: BT-549 breast 16.9% | SW-620 colon 21% | MCF7 breast 23% | HCT-116 colon 10.6%
active: MDA-MB-435 melanoma -44.7% | KM12 colon -5.83%

CCCCCCCCCCCCCCCCCCOCC(COCCOCC[N+]1(CCCCCC(=O)[O-])CCCC1)Oc1ncccn1 (configuration not stated)
inactive: BT-549 breast 33.8% | MDA-MB-435 melanoma 51.7% | SW-620 colon 42.9% | MCF7 breast 25.7% | HCT-116 colon 20.4% | HCC-2998 colon 24.7% | KM12 colon 15.2%

COc1cc2c(cc1OC)N(CCO)C1=C(C(=O)OC1)C2c1ccc(Cl)c(Cl)c1 (configuration not stated)
inactive: BT-549 breast 89.4% | MDA-MB-435 melanoma 101% | SW-620 colon 102% | MCF7 breast 95.8% | HCT-116 colon 97.7% | KM12 colon 102%

O=C1OCC2=C1C(c1cccc(Br)c1)c1cc3c(cc1N2CCO)CCC3 (configuration not stated)
active: MDA-MB-435 melanoma -40% | HCT-116 colon 6.12% | KM12 colon -47.5%
inactive: BT-549 breast 15.7% | SW-620 colon 17.5% | MCF7 breast 21.4%

O=C(NC(Cc1ccc(O)cc1)C(=O)N=Nc1c(O)[nH]c2ccccc12)c1ccccc1 (configuration not stated)
inactive: BT-549 breast 102% | MDA-MB-435 melanoma 103% | SW-620 colon 96.4% | MCF7 breast 103% | HCT-116 colon 99.3% | KM12 colon 99.2%

CCCCC/C=C/C(=O)CCc1ccc(O)c(OC)c1
active: MCF7 breast 1.77%
inactive: BT-549 breast 66.9% | MDA-MB-435 melanoma 19.4% | SW-620 colon 68.4% | HCT-116 colon 13.6% | HCC-2998 colon 21% | KM12 colon 31.1%

CCOC(=O)N1C/C(=C/c2ccc(F)cc2)C(=O)/C(=C/c2ccc(F)cc2)C1
active: BT-549 breast -44.3% | MDA-MB-435 melanoma -47.4% | SW-620 colon -66% | MCF7 breast -45.9% | HCC-2998 colon -80.9%

CC(=O)c1cc(Cl)ccc1O
inactive: BT-549 breast 105% | MDA-MB-435 melanoma 101% | SW-620 colon 95.9% | MCF7 breast 105% | HCT-116 colon 102% | HCC-2998 colon 97.4% | KM12 colon 96.2%

O=C1OCC2=C1C(c1cccc(Cl)c1)c1cc3c(cc1N2CCO)OCO3 (configuration not stated)
inactive: BT-549 breast 59.6% | SW-620 colon 21.3% | MCF7 breast 23.9% | HCT-116 colon 19%
active: MDA-MB-435 melanoma -46.1% | KM12 colon 8.24%

O=C(Nc1ccc(CO)cc1)c1ccccc1Nc1ccnc(C(F)(F)F)c1
inactive: BT-549 breast 104% | MDA-MB-435 melanoma 106% | SW-620 colon 105% | MCF7 breast 97.1% | HCC-2998 colon 106%

CCN(CC)Cc1cc(Nc2ccnc3cc(Cl)ccc23)ccc1OC
inactive: BT-549 breast 110% | MDA-MB-435 melanoma 77.9% | SW-620 colon 64.1% | MCF7 breast 86.7% | HCT-116 colon 69.1% | HCC-2998 colon 81% | KM12 colon 83.5%

CSC1=NCCCC1
inactive: BT-549 breast 108% | MDA-MB-435 melanoma 108% | SW-620 colon 114% | MCF7 breast 97.8% | HCT-116 colon 109% | HCC-2998 colon 115% | KM12 colon 113%

O=C(CNC(=O)OCc1ccccc1)NCC(=O)Oc1ccc([N+](=O)[O-])cc1
inactive: BT-549 breast 101% | MDA-MB-435 melanoma 98.4% | SW-620 colon 95.9% | MCF7 breast 95.8% | HCT-116 colon 93.7% | KM12 colon 102%

Nc1c(C(=O)Nc2ccccc2)sc2nc3c(cc12)C(O)CCC3 (configuration not stated)
active: MDA-MB-435 melanoma -27.2%
inactive: BT-549 breast 66% | SW-620 colon 29.6% | MCF7 breast 18.4% | HCT-116 colon 22% | HCC-2998 colon 17.9% | KM12 colon 25.8%

COc1ccc2c(c1)sc1nc(-c3ccccc3)c(-c3cccnc3)n12
inactive: BT-549 breast 85.1% | MDA-MB-435 melanoma 99.4% | SW-620 colon 97.5% | MCF7 breast 102% | HCT-116 colon 78.5% | KM12 colon 106%

O=C(Nc1ccncc1)C(=O)c1cn(S(=O)(=O)c2cccc(Cl)c2)c2ccccc12
active: MDA-MB-435 melanoma 1.36%
inactive: BT-549 breast 49% | SW-620 colon 47% | MCF7 breast 29.3% | HCT-116 colon 24% | KM12 colon 51.5%

O=C1C(c2ccccc2)C2C=CC(C2)N1O (configuration not stated)
inactive: BT-549 breast 136% | MDA-MB-435 melanoma 107% | SW-620 colon 109% | MCF7 breast 104% | HCT-116 colon 104% | HCC-2998 colon 103% | KM12 colon 108%

COc1ccc(-n2c(SCc3cc(OC)c(OC)c(OC)c3)nc3ccc(C)cc3c2=O)cc1
active: MDA-MB-435 melanoma -4.51%
inactive: BT-549 breast 71.5% | SW-620 colon 49.3% | MCF7 breast 24.8% | HCC-2998 colon 75.7% | KM12 colon 35.4%

COc1cc(-c2cc(/C=C/C(=O)c3ccc(N)cc3)[nH]n2)cc(OC)c1OC
active: BT-549 breast -28.7% | MDA-MB-435 melanoma 6.15% | SW-620 colon -38.1% | HCT-116 colon -81.5% | HCC-2998 colon -75.4% | KM12 colon -35.1%

Cc1ccc(NC(=O)Nc2c(Cl)cccc2Cl)cn1
inactive: BT-549 breast 118% | MDA-MB-435 melanoma 38.3% | SW-620 colon 127% | MCF7 breast 91.8% | HCC-2998 colon 104% | KM12 colon 105%

Cc1cc2c(C)c3cc(C)c(N)cc3nc2cc1N
active: SW-620 colon 4.58% | MCF7 breast -4.55% | KM12 colon 9.44%
inactive: BT-549 breast 57.8% | MDA-MB-435 melanoma 12% | HCC-2998 colon 28.3%

Oc1[nH]c2cc(Cl)ccc2c1/C=c1/ccc2c(c1)N=C(c1cc(F)cc(F)c1)N=2
inactive: BT-549 breast 37.5% | SW-620 colon 24.8% | MCF7 breast 11% | HCC-2998 colon 58% | KM12 colon 13.1%
active: MDA-MB-435 melanoma -32.5%

COc1cc([C@@H]2c3cc4c(cc3C(Br)[C@H]3COC(=O)[C@H]23)OCO4)cc(OC)c1OC (some centres not stated)
active: BT-549 breast -12.7% | MDA-MB-435 melanoma -42% | MCF7 breast -10.4% | HCT-116 colon -34.7% | KM12 colon -81.3%

CSCCCNC(=O)c1ccc2c(c1)/C(=C/c1[nH]c(C)cc1C)C(=O)N2
inactive: MDA-MB-435 melanoma 13.4% | SW-620 colon 28.9% | HCC-2998 colon 30.3% | KM12 colon 17.1%
active: BT-549 breast 9.33% | HCT-116 colon 3.75%
